Assay results from PubChem BioAssay AID1839 (Johns Hopkins Ion Channel Center, 2009).
Among all 2,400 compounds or so, about 220 (9.2%) were called active. The entries come from a sample that favours actives as a whole. Values without a mark were called inactive.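 How the source made its calls: active means signal change above the mean of dofetilide-free buffer controls plus 3 SD, so a positive margin; inactive means the rest.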

Experiment: thallium signal changes without hERG – cell-based, CHO-K1 parental line, FluxOR thallium flux, counter-screen for hERG block protection project, confirmation (AID 1839);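 further: compounds applied alone with no dofetilide to cells lacking hERG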
Conditions: CHO-K1 parental cells, FluxOR thallium flux fluorescence; at 10 µM

Q: For `CCOC(=O)c1sc(NC(=S)NC(=O)c2cccc(OC)c2)nc1C`, which signal change vs control minus 3*SD hit threshold (margin above threshold, higher = more increase) is on record?
A: The signal change vs control minus 3*SD hit threshold (margin above threshold, higher = more increase) was -15.5%.

Q: For `CCC1(c2ccccc2)NC(=S)N(c2ccc(C)c(C)c2)N1` (stereo not given), which signal change vs control minus 3*SD hit threshold (margin above threshold, higher = more increase) is on record?
A: The signal change vs control minus 3*SD hit threshold (margin above threshold, higher = more increase) was 48.1% (active).

Q: Which signal change vs control minus 3*SD hit threshold (margin above threshold, higher = more increase) does the source give for `COc1ccc(C(=O)CC(=O)C(=O)Nc2ccc(C)cc2Cl)cc1` here?
A: Its signal change vs control minus 3*SD hit threshold (margin above threshold, higher = more increase) is -13.5%.

Q: Which signal change vs control minus 3*SD hit threshold (margin above threshold, higher = more increase) does the source give for `Cc1ccc(SCc2ccc(C(=O)N3CCCC3)cc2)cc1` here?
A: Its signal change vs control minus 3*SD hit threshold (margin above threshold, higher = more increase) is -17%.

Q: For `CC(=O)c1c(N2CCCC2)[nH]c(-c2ccccc2)nc1=S`, which signal change vs control minus 3*SD hit threshold (margin above threshold, higher = more increase) is on record?
A: Its signal change vs control minus 3*SD hit threshold (margin above threshold, higher = more increase) is -21.2%.

Q: With `O=C(Cn1nc(-c2ccccc2)c2ccccc2c1=O)Nc1ccc(O)cc1` as the compound, how does the signal change vs control minus 3*SD hit threshold (margin above threshold, higher = more increase) read?
A: The signal change vs control minus 3*SD hit threshold (margin above threshold, higher = more increase) was -37.1%.

Q: With `O=C(O)c1ccccc1P(=O)(c1ccccc1)c1ccccc1` as the compound, how does the signal change vs control minus 3*SD hit threshold (margin above threshold, higher = more increase) read?
A: The signal change vs control minus 3*SD hit threshold (margin above threshold, higher = more increase) was -29.2%.

Q: With `CC1CCCCC1NC(=S)NC(=O)c1cccs1` (stereo not given) as the compound, how does the signal change vs control minus 3*SD hit threshold (margin above threshold, higher = more increase) read?
A: Its signal change vs control minus 3*SD hit threshold (margin above threshold, higher = more increase) is 3.7% (active).

Q: With `Cc1sc2ncnc(SCC(=O)c3ccc(O)cc3O)c2c1C` as the compound, how does the signal change vs control minus 3*SD hit threshold (margin above threshold, higher = more increase) read?
A: Its signal change vs control minus 3*SD hit threshold (margin above threshold, higher = more increase) is -22.1%.

Q: With `Cc1ccc(/C=C(\NC(=O)c2ccccc2)C(=O)N2CCCCC2)cc1` as the compound, how does the signal change vs control minus 3*SD hit threshold (margin above threshold, higher = more increase) read?
A: Its signal change vs control minus 3*SD hit threshold (margin above threshold, higher = more increase) is -35.4%.

Q: Which signal change vs control minus 3*SD hit threshold (margin above threshold, higher = more increase) does the source give for `Cc1ccc(C(=C2C3C=CC2C2C(=O)NC(=O)C32)c2ccc(C)cc2)cc1` (stereo not given) here?
A: The signal change vs control minus 3*SD hit threshold (margin above threshold, higher = more increase) was -28.1%.

Q: For `CC(=O)Oc1c(-c2ccco2)oc2ccccc2c1=O`, which signal change vs control minus 3*SD hit threshold (margin above threshold, higher = more increase) is on record?
A: The signal change vs control minus 3*SD hit threshold (margin above threshold, higher = more increase) was -12.5%.

Q: For `O=C(NC(=S)NC1CCCc2ccccc21)c1ccco1` (stereo not given), which signal change vs control minus 3*SD hit threshold (margin above threshold, higher = more increase) is on record?
A: Its signal change vs control minus 3*SD hit threshold (margin above threshold, higher = more increase) is -14.2%.

Q: Which signal change vs control minus 3*SD hit threshold (margin above threshold, higher = more increase) does the source give for `CCOc1cc(N2CCOCC2)c(OCC)cc1NC(=O)CCC1CCCC1` here?
A: Its signal change vs control minus 3*SD hit threshold (margin above threshold, higher = more increase) is -19.4%.

Q: For `COc1ccc(OCC(=O)NNC(=O)C(=O)Nc2ccc(C)cc2)cc1`, which signal change vs control minus 3*SD hit threshold (margin above threshold, higher = more increase) is on record?
A: The signal change vs control minus 3*SD hit threshold (margin above threshold, higher = more increase) was -35.4%.

Q: With `O=c1cc(-c2c(F)c(F)c(F)c(F)c2F)oc2ccccc12` as the compound, how does the signal change vs control minus 3*SD hit threshold (margin above threshold, higher = more increase) read?
A: Its signal change vs control minus 3*SD hit threshold (margin above threshold, higher = more increase) is -13.6%.

Q: Which signal change vs control minus 3*SD hit threshold (margin above threshold, higher = more increase) does the source give for `Cc1ccc(/C=C/C(=O)C2C(=O)c3ccccc3C2=O)cc1` here?
A: Its signal change vs control minus 3*SD hit threshold (margin above threshold, higher = more increase) is 8.4% (active).

Q: With `Cn1nc(C(F)(F)F)c(-c2ccc(Br)cc2)c1NC(=O)c1cccnc1` as the compound, how does the signal change vs control minus 3*SD hit threshold (margin above threshold, higher = more increase) read?
A: Its signal change vs control minus 3*SD hit threshold (margin above threshold, higher = more increase) is -37.7%.

Q: With `O=S(=O)(Nc1nc(-c2sccc2Cl)cs1)c1cc(Cl)ccc1Cl` as the compound, how does the signal change vs control minus 3*SD hit threshold (margin above threshold, higher = more increase) read?
A: Its signal change vs control minus 3*SD hit threshold (margin above threshold, higher = more increase) is 15.7% (active).

Q: With `COc1cccc(C=Nc2cc(C)cc(C)c2)c1O` as the compound, how does the signal change vs control minus 3*SD hit threshold (margin above threshold, higher = more increase) read?
A: The signal change vs control minus 3*SD hit threshold (margin above threshold, higher = more increase) was -7.5%.

Q: For `Cc1ccnc(SCCn2c(N3CC(C)OC(C)C3)nc3c2c(=O)n(C)c(=O)n3C)n1` (stereo not given), which signal change vs control minus 3*SD hit threshold (margin above threshold, higher = more increase) is on record?
A: Its signal change vs control minus 3*SD hit threshold (margin above threshold, higher = more increase) is -31.9%.

Q: With `C=CCn1c(=S)[nH]c2scc(-c3cccs3)c2c1=O` as the compound, how does the signal change vs control minus 3*SD hit threshold (margin above threshold, higher = more increase) read?
A: Its signal change vs control minus 3*SD hit threshold (margin above threshold, higher = more increase) is 37.4% (active).

Q: Which signal change vs control minus 3*SD hit threshold (margin above threshold, higher = more increase) does the source give for `CC(=O)c1c(C)[nH]c(-c2ccccc2)nc1=S` here?
A: Its signal change vs control minus 3*SD hit threshold (margin above threshold, higher = more increase) is -20.4%.

Q: Which signal change vs control minus 3*SD hit threshold (margin above threshold, higher = more increase) does the source give for `CCC1(c2ccccc2)NC(=S)N(c2ccc(C)cc2)N1` (stereo not given) here?
A: The signal change vs control minus 3*SD hit threshold (margin above threshold, higher = more increase) was 48.2% (active).

Q: Which signal change vs control minus 3*SD hit threshold (margin above threshold, higher = more increase) does the source give for `CCCCN(CCCC)C(=S)NC(=O)c1ccccc1Cl` here?
A: The signal change vs control minus 3*SD hit threshold (margin above threshold, higher = more increase) was 39.6% (active).

Q: With `COc1ccc(OC)c(NC(=O)C(=O)NNC(=O)C23CC4CC(CC(C4)C2)C3)c1` as the compound, how does the signal change vs control minus 3*SD hit threshold (margin above threshold, higher = more increase) read?
A: Its signal change vs control minus 3*SD hit threshold (margin above threshold, higher = more increase) is 42.5% (active).

Q: With `COc1ccccc1C(=O)NNC(=O)C(=O)Nc1cccc(Cl)c1C` as the compound, how does the signal change vs control minus 3*SD hit threshold (margin above threshold, higher = more increase) read?
A: The signal change vs control minus 3*SD hit threshold (margin above threshold, higher = more increase) was 55.6% (active).

Q: With `N#C/C(=N\Nc1ccccc1F)c1nc(-c2ccccc2)cs1` as the compound, how does the signal change vs control minus 3*SD hit threshold (margin above threshold, higher = more increase) read?
A: The signal change vs control minus 3*SD hit threshold (margin above threshold, higher = more increase) was -39.4%.

Q: Which signal change vs control minus 3*SD hit threshold (margin above threshold, higher = more increase) does the source give for `O=c1[nH]c(C(Cl)(Cl)Cl)nc2ccc3ccccc3c12` here?
A: The signal change vs control minus 3*SD hit threshold (margin above threshold, higher = more increase) was -12%.

Q: With `COC(=O)n1c(=S)oc2cc(Cl)ccc21` as the compound, how does the signal change vs control minus 3*SD hit threshold (margin above threshold, higher = more increase) read?
A: The signal change vs control minus 3*SD hit threshold (margin above threshold, higher = more increase) was -22.1%.

Q: With `Cc1ccc(-c2cc(-c3n[nH]c(=S)o3)c3ccccc3n2)cc1` as the compound, how does the signal change vs control minus 3*SD hit threshold (margin above threshold, higher = more increase) read?
A: Its signal change vs control minus 3*SD hit threshold (margin above threshold, higher = more increase) is -2.6%.

Q: With `NC(=O)CSc1nc2ccccc2c(=O)n1CCc1ccccc1` as the compound, how does the signal change vs control minus 3*SD hit threshold (margin above threshold, higher = more increase) read?
A: The signal change vs control minus 3*SD hit threshold (margin above threshold, higher = more increase) was -28.3%.

Q: For `COc1ccc(-c2ccc(/C=N/NC(=O)c3cccnc3)o2)c([N+](=O)[O-])c1`, which signal change vs control minus 3*SD hit threshold (margin above threshold, higher = more increase) is on record?
A: Its signal change vs control minus 3*SD hit threshold (margin above threshold, higher = more increase) is -34.4%.

Q: With `O=C(O)CCCCCNc1nc(=S)[nH]c2ccccc12` as the compound, how does the signal change vs control minus 3*SD hit threshold (margin above threshold, higher = more increase) read?
A: Its signal change vs control minus 3*SD hit threshold (margin above threshold, higher = more increase) is -17.7%.

Q: For `CCCSC(=S)c1c(C)[nH]n(-c2ccccc2)c1=O`, which signal change vs control minus 3*SD hit threshold (margin above threshold, higher = more increase) is on record?
A: Its signal change vs control minus 3*SD hit threshold (margin above threshold, higher = more increase) is -12.5%.

Q: Which signal change vs control minus 3*SD hit threshold (margin above threshold, higher = more increase) does the source give for `COc1ccccc1N=Nc1ccc(O)c2ncccc12` here?
A: The signal change vs control minus 3*SD hit threshold (margin above threshold, higher = more increase) was -39%.

Q: Which signal change vs control minus 3*SD hit threshold (margin above threshold, higher = more increase) does the source give for `S=c1[nH]c2cc(Cl)ccc2s1` here?
A: Its signal change vs control minus 3*SD hit threshold (margin above threshold, higher = more increase) is 38.9% (active).

Q: Which signal change vs control minus 3*SD hit threshold (margin above threshold, higher = more increase) does the source give for `CCOc1ccccc1NC(=O)C(=O)CC(=O)c1ccc(OC)cc1` here?
A: Its signal change vs control minus 3*SD hit threshold (margin above threshold, higher = more increase) is -20.6%.

Q: With `Cc1ccc(NC(=S)N2CCN(c3ccccc3F)CC2)c(C)c1` as the compound, how does the signal change vs control minus 3*SD hit threshold (margin above threshold, higher = more increase) read?
A: Its signal change vs control minus 3*SD hit threshold (margin above threshold, higher = more increase) is -24.2%.

Q: Which signal change vs control minus 3*SD hit threshold (margin above threshold, higher = more increase) does the source give for `Cn1c(=O)c(Sc2ccccc2)c(O)c2ccccc21` here?
A: The signal change vs control minus 3*SD hit threshold (margin above threshold, higher = more increase) was -14.2%.

Q: Which signal change vs control minus 3*SD hit threshold (margin above threshold, higher = more increase) does the source give for `Cc1ccc(/C=N/N2C(=O)c3ccccc3NC2c2ccc(C)cc2)cc1` (stereo not given) here?
A: Its signal change vs control minus 3*SD hit threshold (margin above threshold, higher = more increase) is -30%.

Q: For `S=c1[nH]c(-c2ccccc2)cn1/N=C/c1cccc2ccccc12`, which signal change vs control minus 3*SD hit threshold (margin above threshold, higher = more increase) is on record?
A: Its signal change vs control minus 3*SD hit threshold (margin above threshold, higher = more increase) is -17.6%.

Q: For `O=C(Nc1nc2c(Br)cc(Br)cc2c(=O)s1)C1CCC1`, which signal change vs control minus 3*SD hit threshold (margin above threshold, higher = more increase) is on record?
A: Its signal change vs control minus 3*SD hit threshold (margin above threshold, higher = more increase) is -21%.

Q: With `CCOc1ccc2nc(/N=C/c3nc(-c4ccccc4)oc3O)sc2c1` as the compound, how does the signal change vs control minus 3*SD hit threshold (margin above threshold, higher = more increase) read?
A: Its signal change vs control minus 3*SD hit threshold (margin above threshold, higher = more increase) is -18.5%.

Q: For `COc1cccc2sc(Nc3nc(-c4ccccn4)cs3)nc12`, which signal change vs control minus 3*SD hit threshold (margin above threshold, higher = more increase) is on record?
A: Its signal change vs control minus 3*SD hit threshold (margin above threshold, higher = more increase) is -29.4%.

Q: Which signal change vs control minus 3*SD hit threshold (margin above threshold, higher = more increase) does the source give for `CCOC(=O)c1sc(NC(=S)NC(=O)c2ccccc2)nc1C` here?
A: Its signal change vs control minus 3*SD hit threshold (margin above threshold, higher = more increase) is -3.4%.

Q: Which signal change vs control minus 3*SD hit threshold (margin above threshold, higher = more increase) does the source give for `Cc1c(-c2ccccc2)sc2nc[nH]c(=S)c12` here?
A: The signal change vs control minus 3*SD hit threshold (margin above threshold, higher = more increase) was 6.1% (active).

Q: For `O=Cc1cc(-c2ccccc2)[nH]c1-c1ccccc1`, which signal change vs control minus 3*SD hit threshold (margin above threshold, higher = more increase) is on record?
A: The signal change vs control minus 3*SD hit threshold (margin above threshold, higher = more increase) was -28.6%.

Q: Which signal change vs control minus 3*SD hit threshold (margin above threshold, higher = more increase) does the source give for `COc1ccc(NC(=O)CNC(=O)c2cccs2)cc1Cl` here?
A: The signal change vs control minus 3*SD hit threshold (margin above threshold, higher = more increase) was -23.5%.

Q: With `O=C(Nc1cccc(N=Cc2cc(Cl)cc(Br)c2O)c1)c1ccco1` as the compound, how does the signal change vs control minus 3*SD hit threshold (margin above threshold, higher = more increase) read?
A: Its signal change vs control minus 3*SD hit threshold (margin above threshold, higher = more increase) is -5.5%.
